tested on: Chordin-like protein 2 (CHRDL2); assay: CHRDL2 small-molecule binders, primary screen, biochemical, small-molecule microarray, 635 nm fluorescence (AID 1126); details: small-molecule microarray binding, fluorescence 635 nm; higher = more signal;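 also: printed compound slides probed with Chrdl2 protein at 4 µg/mL for 1 h at 4 C; score merges 667 nm emission intensity with signal to noise over three replicate slides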

SMILES | composite z-score
C=CCN1C(=O)[C@]2(Cc3ccccc3)N=C(c3ccc(OCCCO)cc3)O[C@@H]2c2ccccc21 | 0.997
O=C1OCCC/C=C\[C@H]2OC34C=CCN(c5ccc6ccccc6c5)C(=O)[C@H]3N(CCCCCO)C(=O)[C@@H]4C12 (some centres undefined) | -0.654
CCOc1cc(C(O)C2C=CC3C(=O)N(c4ccccc4)C(=O)C3N2Nc2ccc(C(C)C)cc2)ccc1O (centres undefined) | 0.161
[N-]=[N+]=Nc1ccccc1C[C@]1(C(=O)N2CCCCC2)COC(c2ccc(OCCCO)cc2)=N1 | -0.217
C=C(C(=O)CC[C@H](OC(C)=O)c1ccccc1OCCO)C(C)C | -0.163
Cc1ccc(S[C@]2(C(=O)O)CC(=O)N(C(C)C)[C@@H]2c2ccc(CO)cc2)cc1 | -0.215
CN(C)C(=O)[C@]1(Cc2ccccc2)N=C(c2ccc(OCCCO)cc2)O[C@@H]1c1ccccc1N=[N+]=[N-] | -0.199
CCCCCN1CC=CC23O[C@@H]4C=CCOC(=O)[C@@H]4[C@H]2C(=O)N(C(C)CO)[C@@H]3C1=O (some centres undefined) | -0.811
CO[C@H]1O[C@H](CO)[C@@H](OC(=O)Nc2cccc(F)c2)[C@H](OC(=O)Nc2ccccc2)[C@H]1OC(=O)Nc1ccccc1 | 0.323
NC(=O)[C@@H]1[C@H]2C(=O)O[C@H](c3ccccc3)[C@H](c3ccccc3)N2[C@H](c2ccc(O)cc2)[C@@]12C(=O)Nc1ccc(C#CC3=CCCCC3)cc12 | -0.0967
C=CC1c2cc(O)c(OC)cc2CCN1Cc1cccc(OC(F)(F)F)c1 (centres undefined) | 0.44
CC(C)[Si](C#CCCCC#N)(O[C@H](c1ccccc1)c1cn(Cc2cccc(Cl)c2)nn1)C(C)C | 0.841
COC(=O)c1c2oc(c1C(=O)OC)C(=O)NC1(CCCCC1)c1cn(nn1)C[C@H](Cc1ccccc1)NC(=O)N[C@H](CO)CC2 | 0.296

biological target: Concanavalin-A (Canavalia ensiformis) (UniProt P02866); assay: ConA small-molecule binders, primary screen, artefact control for SMM control protein annotation, biochemical, small-molecule microarray, Alexa647 label, 635 nm (AID 1127); details: ConA-A647 binding fluorescence, higher = more signal;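 also: z combines 667 nm emission intensity with signal-to-noise across three replicate slides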
Sequence (P02866 whole entry, looked up): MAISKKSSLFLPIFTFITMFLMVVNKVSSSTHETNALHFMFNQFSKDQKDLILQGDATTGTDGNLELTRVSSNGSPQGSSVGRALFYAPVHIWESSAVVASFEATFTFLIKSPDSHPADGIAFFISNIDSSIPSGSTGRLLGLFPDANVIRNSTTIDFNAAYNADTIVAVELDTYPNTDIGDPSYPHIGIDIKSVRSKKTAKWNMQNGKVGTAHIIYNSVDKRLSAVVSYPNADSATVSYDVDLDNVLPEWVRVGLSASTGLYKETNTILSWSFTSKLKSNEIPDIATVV

SMILES | composite z-score
O=C1O[C@@H](c2ccccc2)[C@@H](c2ccccc2)N2[C@@H](c3ccc(OCCO)cc3)[C@]3(C(=O)Nc4ccc(C#CC5=CCCCC5)cc43)[C@@H](C(=O)N3CCCCCCC3)[C@H]12 | 1.13
CN1C(=O)C2C=CC(C(O)c3ccccc3)N(N3CCCCC3)C2C1=O (centres undefined) | 0.872
C[C@H]1C2[C@H](Cc3ccccc3)NC(=O)[C@]23C(=O)NCC(=O)N2CCC[C@H]2C(=O)NC/C=C/CCC/C=C/C3[C@@H]2O[C@]12C (some centres undefined) | -1.27
NC(=O)NCC#Cc1ccc2c(c1)[C@]1(C(=O)N2)[C@H](C(=O)O)[C@H]2C(=O)O[C@H](c3ccccc3)[C@H](c3ccccc3)N2[C@@H]1c1ccc(O)cc1 | 0.888
O=C(O)C1N=C(c2ccc(OCCCO)cc2)N(c2ccccc2)O1 (centres undefined) | 0.658
CN(C)CCCCCCNC(=O)[C@@H]1C[C@@H]2C(=O)N[C@@H](CCCC[N+](C)(C)C)C(=O)N2[C@@H]1c1ccc(O)cc1 | 0.898
O=C1OCC=C[C@H]2OC34C=CCN(CCN5CCOCC5)C(=O)[C@H]3N(CCO)C(=O)[C@@H]4[C@@H]12 (some centres undefined) | 0.575
CS(=O)(=O)CCOC(=O)C1=CC(CCCO)=CC(C2CC2)N(Cc2cc3c(cc2Br)OCO3)C=C1C(=O)OCCS(C)(=O)=O (centres undefined) | 0.544
CCCC=C(CCC)[C@@H](NS(=O)(=O)c1ccc(Cl)cc1)c1ccc(C(=O)OC)cc1 | 0.627
[N-]=[N+]=Nc1ccccc1C[C@@]1(C(=O)N2CCCCC2)N=C(c2ccc(OCCCO)cc2)O[C@@H]1c1ccccc1N=[N+]=[N-] | 1.12
O=C1O[C@H](c2ccccc2)[C@H](c2ccccc2)N2[C@H]1[C@@H](C(=O)NC[C@H](O)c1ccccc1)[C@]1(C(=O)Nc3ccc(C#CC4=CCCCC4)cc31)[C@H]2c1ccccc1OCCO | 0.978
C=CCC(OC(C)=O)[C@@H]1[C@@H](N(Cc2cc3ccccc3o2)C(=O)Cc2ccc(OC)cc2)c2cc(OCCCO)ccc2N1C(=O)c1ccc2ccccc2c1 (some centres undefined) | -0.439
O=C1[C@H]2C=C(I)[C@H](C[C@@H]2OCCCCO)[C@@]12CO2 | -0.0969
[N-]=[N+]=Nc1ccccc1C[C@]1(C(=O)NCC(O)CO)N=C(c2ccc(OCCCO)cc2)O[C@H]1c1ccccc1 (some centres undefined) | 0.197
O=C1O[C@H](c2ccccc2)[C@H](c2ccccc2)N2[C@H]1[C@@H](C(=O)NC[C@H](O)c1ccccc1)[C@]1(C(=O)Nc3ccccc31)[C@H]2c1ccc(O)cc1 | 1.01
CCN(CC)c1ccc(N2CC=CC34O[C@@H]5C=CCOC(=O)[C@@H]5[C@H]3C(=O)N(CCCCCCO)[C@@H]4C2=O)cc1 (some centres undefined) | -0.214
CC1CC/C=C\[C@H]2OC34C=CCN(c5ccc6ccccc6c5)C(=O)[C@H]3N(CCO)C(=O)[C@@H]4C2C(=O)O1 (some centres undefined) | -1.12
CC=CC(O)C1C=CC2C(=O)N(C)C(=O)C2N1N(c1ccccc1)c1ccccc1 (centres undefined) | 0.555

SMILES | composite z-score
CCOC(=O)C1=CCC(c2ccc(F)cc2)N(S(=O)(=O)c2ccc(C)cc2)C1 (centres undefined) | 0.221
O=C1C2C=CC(C(O)C=Cc3ccc([N+](=O)[O-])cc3)N(Nc3ccccc3F)C2C(=O)N1c1ccccc1 (centres undefined) | 1.15
C=CCN1Cc2ccccc2[C@@H]2OC(c3ccc(OCCCO)cc3)=N[C@]2(CCS(=O)(=O)c2ccccc2)C1=O | 1.21
O=C(CS)NCCCCCNC(=O)[C@H]1C[C@H]2C(=O)NCC(=O)N2[C@H]1c1ccc(O)cc1 | -0.0836
[N-]=[N+]=NCc1ccccc1[C@@H]1OC(c2ccc(OCCCO)cc2)=N[C@]1(CCS(=O)(=O)c1ccccc1)C(N)=O | 0.971
C=CCN1C(=O)[C@]2(Cc3ccccc3)N=C(c3ccc(OCCCO)cc3)O[C@@H]2c2ccccc21 | 0.911
O=C1OCCC/C=C\[C@H]2OC34C=CCN(c5ccc6ccccc6c5)C(=O)[C@H]3N(CCCCCO)C(=O)[C@@H]4C12 (some centres undefined) | -0.328
CCOc1cc(C(O)C2C=CC3C(=O)N(c4ccccc4)C(=O)C3N2Nc2ccc(C(C)C)cc2)ccc1O (centres undefined) | 1.09
[N-]=[N+]=Nc1ccccc1C[C@]1(C(=O)N2CCCCC2)COC(c2ccc(OCCCO)cc2)=N1 | 0.345
C=C(C(=O)CC[C@H](OC(C)=O)c1ccccc1OCCO)C(C)C | -0.104
Cc1ccc(S[C@]2(C(=O)O)CC(=O)N(C(C)C)[C@@H]2c2ccc(CO)cc2)cc1 | 0.394
CN(C)C(=O)[C@]1(Cc2ccccc2)N=C(c2ccc(OCCCO)cc2)O[C@@H]1c1ccccc1N=[N+]=[N-] | 1.1
CCCCCN1CC=CC23O[C@@H]4C=CCOC(=O)[C@@H]4[C@H]2C(=O)N(C(C)CO)[C@@H]3C1=O (some centres undefined) | -0.54
CO[C@H]1O[C@H](CO)[C@@H](OC(=O)Nc2cccc(F)c2)[C@H](OC(=O)Nc2ccccc2)[C@H]1OC(=O)Nc1ccccc1 | 0.899
NC(=O)[C@@H]1[C@H]2C(=O)O[C@H](c3ccccc3)[C@H](c3ccccc3)N2[C@H](c2ccc(O)cc2)[C@@]12C(=O)Nc1ccc(C#CC3=CCCCC3)cc12 | 0.426
C=CC1c2cc(O)c(OC)cc2CCN1Cc1cccc(OC(F)(F)F)c1 (centres undefined) | 0.462
CC(C)[Si](C#CCCCC#N)(O[C@H](c1ccccc1)c1cn(Cc2cccc(Cl)c2)nn1)C(C)C | 0.0848
COC(=O)c1c2oc(c1C(=O)OC)C(=O)NC1(CCCCC1)c1cn(nn1)C[C@H](Cc1ccccc1)NC(=O)N[C@H](CO)CC2 | 0.91
